Experimental data reported in publication PMC11995724, “Antibiotic target discovery by integrated phenotypic and activity-based profiling of electrophilic fragments” (Cell chemical biology, 2025).
Out of some 3,200 compounds screened, about 110 (3.4%) showed an effect of 50% or more. Only a selection was taken, and strong results are over-represented in it overall.

The compounds below were run on T1, V. cholerae SAD30. Conditions: relative growth, OD600, LB; 25 µM; inhibitor.
T1 construct: SAD30
Design: species or system S. aureus MSSA476 (TSB) or V. cholerae SAD30 (LB); 384-well bacterial growth screen at 25 uM, OD600 relative to DMSO control

SMILES | % of control remaining
CC(Cl)C(=O)c1ccc(F)c(F)c1 (stereo not drawn) [10-A17, 2-chloro-1-(3,4-difluorophenyl)propan-1-one] | 103.955%
CCc1ccccc1NC(=O)CN(C)C(=O)CCl [6-L06, 2-chloro-N-{[(2-ethylphenyl)carbamoyl]methyl}-N-methylacetamide] | 89.1838%
CCc1ccc(OC(C)C(=O)N2CCN(C(=O)C(C)Cl)CC2)cc1 (centres unmarked) [6-H16, 1-[4-(2-chloropropanoyl)piperazin-1-yl]-2-(4-ethylphenoxy)propan-1-one] | 86.302%
COc1cc2c(cc1NC(=O)C(C)Cl)oc1ccccc12 (stereo not drawn) [6-G09, 2-chloro-N-{4-methoxy-8-oxatricyclo[7.4.0.0,2,7]trideca-1(9),2(7),3,5,10,12-hexaen-5-yl}propanamide] | 55.9674%
COc1ccc(-n2c(C)c(C)c(C#N)c2NC(=O)CCl)cc1 [4-F20, 2-chloro-N-[3-cyano-1-(4-methoxyphenyl)-4,5-dimethyl-1H-pyrrol-2-yl]acetamide] | 105.413%
Cc1nc(C#N)c(N2CCN(C(=O)CCl)CC2)o1 [5-L18, 5-[4-(2-chloroacetyl)piperazin-1-yl]-2-methyl-1,3-oxazole-4-carbonitrile] | 96.3329%
N#Cc1ccccc1N1C(=O)C=CC1=O [10-B13, 2-(2,5-dioxo-2,5-dihydro-1H-pyrrol-1-yl)benzonitrile] | 22.7547%
CC(C#N)Oc1ccc(C=C(C#N)C(=O)Nc2ccccc2Cl)cc1 (centres unmarked) [9-E05, N-(2-chlorophenyl)-2-cyano-3-[4-(1-cyanoethoxy)phenyl]prop-2-enamide] | 89.259%
CC(C#N)CSc1ccccc1NC(=O)CCl (stereo not drawn) [6-K16, 2-chloro-N-{2-[(2-cyano-2-methylethyl)sulfanyl]phenyl}acetamide] | 86.757%
Cc1cc(C(=O)CCl)c(C)n1-c1ccon1 [10-F06, 2-chloro-1-[2,5-dimethyl-1-(1,2-oxazol-3-yl)-1H-pyrrol-3-yl]ethan-1-one] | 37.8726%
N#CC(=Cc1ccc([N+](=O)[O-])o1)C(=O)NCc1ccco1 [8-I17, 2-cyano-N-[(furan-2-yl)methyl]-3-(5-nitrofuran-2-yl)prop-2-enamide] | -0.06798%
Cc1cc(=O)[nH]c(-c2cccc(NC(=O)C(C#N)=Cc3ccco3)c2)n1 [8-B10, 2-cyano-3-(furan-2-yl)-N-[3-(4-methyl-6-oxo-1,6-dihydropyrimidin-2-yl)phenyl]prop-2-enamide] | 79.4697%
C=CC(=O)N1CCC(C(=O)NCc2ccoc2C)CC1 [1-E14, N-[(2-methylfuran-3-yl)methyl]-1-(prop-2-enoyl)piperidine-4-carboxamide] | 89.0882%
C=CC(=O)N1CCN(S(=O)(=O)Cc2ccon2)CC1 [1-J07, 1-{4-[(1,2-oxazol-3-yl)methanesulfonyl]piperazin-1-yl}prop-2-en-1-one] | 89.2377%
N#CC(=Cc1ccc(O)cc1)C(=O)Nc1cc(Cl)ccc1Cl [9-F03, 2-cyano-N-(2,5-dichlorophenyl)-3-(4-hydroxyphenyl)prop-2-enamide] | 117.947%
COc1ccc(C(=O)C(C)Cl)c(OC)c1 (centres unmarked) [10-J17, 2-chloro-1-(2,4-dimethoxyphenyl)propan-1-one] | 98.0323%
COc1ccc(NC(=O)C(C#N)=Cc2cnc3c(C)cccn23)cc1 [9-L03, 2-cyano-N-(4-methoxyphenyl)-3-{8-methylimidazo[1,2-a]pyridin-3-yl}prop-2-enamide] | 95.7852%
CCOc1ccc2nc(NC(=O)CCl)sc2c1 [4-L10, 2-chloro-N-(6-ethoxy-1,3-benzothiazol-2-yl)acetamide] | 94.3714%
CC(Cl)C(=O)Nc1c(Cl)cccc1Cl (centres unmarked) [4-B16, 2-chloro-N-(2,6-dichlorophenyl)propanamide] | 102.653%
Cc1coc(C)c1C(=O)CCl [10-M11, 2-chloro-1-(2,4-dimethylfuran-3-yl)ethan-1-one] | 109.41%
N#CC(=Cc1cccc2ccccc12)C(=O)NC1CC1 [9-O03, 2-cyano-N-cyclopropyl-3-(naphthalen-1-yl)prop-2-enamide] | 97.2808%
O=C1C=CC(=O)N1c1ccc(OC(F)F)cc1 [10-P11, 1-[4-(difluoromethoxy)phenyl]-2,5-dihydro-1H-pyrrole-2,5-dione] | 36.7816%
CC(Cl)C(=O)N1Cc2ccccc2OCC1C (centres unmarked) [7-F11, 2-chloro-1-(3-methyl-2,3,4,5-tetrahydro-1,4-benzoxazepin-4-yl)propan-1-one] | 75.731%
O=C(CCl)N1N=C(c2ccc(Cl)cc2)CC1c1ccco1 (stereo not drawn) [5-L04, 2-chloro-1-[3-(4-chlorophenyl)-5-(furan-2-yl)-4,5-dihydro-1H-pyrazol-1-yl]ethan-1-one] | 105.748%
COc1cccc(N2C(=O)C=CC2=O)c1 [10-K03, 1-(3-methoxyphenyl)-2,5-dihydro-1H-pyrrole-2,5-dione] | 23.8457%

SMILES | % of control remaining
C=CC(=O)NCCc1ccn(-c2ccc(F)cc2)n1 [2-P03, N-{2-[1-(4-fluorophenyl)-1H-pyrazol-3-yl]ethyl}prop-2-enamide] | 113.818%
COC(=O)c1cc(C(=O)CCl)c(C)o1 [10-G13, methyl 4-(2-chloroacetyl)-5-methylfuran-2-carboxylate] | 43.6392%
CC(C)c1ccc(CC(=O)CCl)cc1 [10-I17, 1-chloro-3-[4-(propan-2-yl)phenyl]propan-2-one] | 115.644%
N#Cc1ccccc1NC(=O)CCl [5-P04, 2-chloro-N-(2-cyanophenyl)acetamide] | 116.339%
O=C1C=CC(=O)N1c1ccc(F)cc1F [10-F15, 1-(2,4-difluorophenyl)-2,5-dihydro-1H-pyrrole-2,5-dione] | 26.4952%
Cc1ccc(SCCNC(=O)CCl)cc1 [4-K21, 2-chloro-N-{2-[(4-methylphenyl)sulfanyl]ethyl}acetamide] | 111.279%
CC(Cl)C(=O)N1CCN(c2cc(-c3ccccc3F)n[nH]2)CC1 (centres unmarked) [6-N20, 2-chloro-1-{4-[3-(2-fluorophenyl)-1H-pyrazol-5-yl]piperazin-1-yl}propan-1-one] | 84.7853%
O=C(CCl)NC1CC(=O)N(c2cccc(C(F)(F)F)c2)C1 (stereo not drawn) [5-E09, 2-chloro-N-{5-oxo-1-[3-(trifluoromethyl)phenyl]pyrrolidin-3-yl}acetamide] | 100.2%
CSc1cccc(-n2c(C)cc(C(=O)CCl)c2C)c1 [10-J16, 2-chloro-1-{2,5-dimethyl-1-[3-(methylsulfanyl)phenyl]-1H-pyrrol-3-yl}ethan-1-one] | 105.825%
COc1ccc(C2=NN(C(=O)CCl)C(c3ccco3)C2)cc1 (stereo not drawn) [4-N19, 2-chloro-1-[5-(furan-2-yl)-3-(4-methoxyphenyl)-4,5-dihydro-1H-pyrazol-1-yl]ethan-1-one] | 106.103%
O=C1CCCc2cc(C(=O)CCl)ccc2N1 [10-M20, 7-(2-chloroacetyl)-2,3,4,5-tetrahydro-1H-1-benzazepin-2-one] | 94.6035%
O=C1C=CC(=O)N1c1ccccc1F [10-D17, 1-(2-fluorophenyl)-2,5-dihydro-1H-pyrrole-2,5-dione] | 26.1835%
O=C1CCc2cc(C(=O)CCl)c(F)cc2N1 [10-O20, 6-(2-chloroacetyl)-7-fluoro-1,2,3,4-tetrahydroquinolin-2-one] | 36.6258%
C=CC(=O)N(Cc1ccc(F)cn1)c1cnn(C2CCCC2)c1C [1-D11, N-(1-cyclopentyl-5-methyl-1H-pyrazol-4-yl)-N-[(5-fluoropyridin-2-yl)methyl]prop-2-enamide] | 86.846%
C=CC(=O)Nc1cnn(C2CCCC2)c1 [3-O21, N-(1-cyclopentyl-1H-pyrazol-4-yl)prop-2-enamide] | 106.734%
O=C(CCl)N1N=C(c2cccs2)CC1c1cccc(O)c1 (centres unmarked) [6-L04, 2-chloro-1-[5-(3-hydroxyphenyl)-3-(thiophen-2-yl)-4,5-dihydro-1H-pyrazol-1-yl]ethan-1-one] | 102.076%
CC(Cl)C(=O)Nc1ccc(Cc2nnc3ncccn23)cc1 (stereo not drawn) [7-O22, 2-chloro-N-[4-({[1,2,4]triazolo[4,3-a]pyrimidin-3-yl}methyl)phenyl]propanamide] | 91.0623%
O=C(CCl)Nc1ccc(Oc2ccccc2)cc1 [4-J09, 2-chloro-N-(4-phenoxyphenyl)acetamide] | 97.6493%
O=C(CCl)NCC(F)(F)c1cccnc1 [6-C21, 2-chloro-N-[2,2-difluoro-2-(pyridin-3-yl)ethyl]acetamide] | 97.8292%
Cc1cc(C(=O)CCl)c(C)n1-c1ccccc1 [10-L20, 2-chloro-1-(2,5-dimethyl-1-phenyl-1H-pyrrol-3-yl)ethan-1-one] | 100.682%
CC(C)N(Cc1ccc(N(C)C)cc1)C(=O)CCl [5-E06, 2-chloro-N-{[4-(dimethylamino)phenyl]methyl}-N-(propan-2-yl)acetamide] | 100.2%
CC(C)c1ccc(CCNC(=O)CCl)cc1 [6-I16, 2-chloro-N-{2-[4-(propan-2-yl)phenyl]ethyl}acetamide] | 91.9139%
Cc1cc(C(=O)CCl)c(C)n1-c1ccc(Cl)cc1 [10-H18, 2-chloro-1-[1-(4-chlorophenyl)-2,5-dimethyl-1H-pyrrol-3-yl]ethan-1-one] | 103.331%
Cl.O=C(CCl)Nc1ccccn1 [5-B14, 2-chloro-N-(pyridin-2-yl)acetamide hydrochloride] | 98.0141%
N#CC(=Cc1cccc(Cl)c1Cl)C(=O)NCCc1ccccc1 [8-J06, 2-cyano-3-(2,3-dichlorophenyl)-N-(2-phenylethyl)prop-2-enamide] | 78.9259%
